# Experimental data as given in PMC4336329 (PLoS ONE, 2015).
# Screen size: about 310,000 compounds; about 14,000 (4.5%) showed an effect of 50% or more. Effects have a minus sign here. Many of the other results were omitted from the sample, so strong results are more common in it than they were.
# Target: human ether-à-go-go-related gene (hERG) potassium channel (human, UniProt Q12809)
# Experiment: primary screen, population patch clamp on CHO cells stably expressing hERG; higher = less effect of the substance
# 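Further: peak tail current of the secondary pulse compared with the same well before compound.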
# Chain of human ether-à-go-go-related gene (hERG) potassium channel (Q12809 whole entry, looked up): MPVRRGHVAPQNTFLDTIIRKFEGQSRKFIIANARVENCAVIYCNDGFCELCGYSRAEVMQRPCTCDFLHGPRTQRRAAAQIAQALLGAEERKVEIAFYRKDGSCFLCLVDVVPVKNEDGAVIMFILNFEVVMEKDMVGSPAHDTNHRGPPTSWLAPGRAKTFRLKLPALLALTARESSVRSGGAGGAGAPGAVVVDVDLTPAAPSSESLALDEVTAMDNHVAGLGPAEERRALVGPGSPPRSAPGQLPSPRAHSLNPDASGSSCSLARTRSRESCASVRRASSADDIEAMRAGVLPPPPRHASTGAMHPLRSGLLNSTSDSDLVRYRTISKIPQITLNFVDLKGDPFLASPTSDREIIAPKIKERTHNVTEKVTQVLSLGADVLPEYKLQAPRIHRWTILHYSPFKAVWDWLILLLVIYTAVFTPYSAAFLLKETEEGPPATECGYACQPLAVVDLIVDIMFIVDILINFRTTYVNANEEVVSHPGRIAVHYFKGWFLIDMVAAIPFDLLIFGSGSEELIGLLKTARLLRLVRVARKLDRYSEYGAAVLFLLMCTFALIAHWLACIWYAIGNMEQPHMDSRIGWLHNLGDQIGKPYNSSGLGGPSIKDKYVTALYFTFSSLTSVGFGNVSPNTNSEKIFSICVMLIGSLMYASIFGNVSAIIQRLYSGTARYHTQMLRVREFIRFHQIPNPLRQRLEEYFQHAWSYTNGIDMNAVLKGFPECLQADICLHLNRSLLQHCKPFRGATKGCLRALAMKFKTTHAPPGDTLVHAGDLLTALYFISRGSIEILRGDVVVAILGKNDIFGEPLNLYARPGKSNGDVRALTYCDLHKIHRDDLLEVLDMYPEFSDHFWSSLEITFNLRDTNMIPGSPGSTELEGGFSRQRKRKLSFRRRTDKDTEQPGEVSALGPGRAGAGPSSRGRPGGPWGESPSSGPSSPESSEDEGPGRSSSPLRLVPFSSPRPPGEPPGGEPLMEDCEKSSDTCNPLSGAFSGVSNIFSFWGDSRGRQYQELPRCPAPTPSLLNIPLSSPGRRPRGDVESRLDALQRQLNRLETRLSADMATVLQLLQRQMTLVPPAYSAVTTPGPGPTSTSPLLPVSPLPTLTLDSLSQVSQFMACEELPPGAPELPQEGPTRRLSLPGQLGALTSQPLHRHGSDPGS
row,Structure (SMILES),"hERG current change (%, negative = inhibition) at 10uM [%]"
1,CCOC(=O)N1CCN(C(=O)c2cc(COc3cccc(C(C)=O)c3)on2)CC1,1.62
2,Cc1nn(Cc2ccccc2)c(C)c1C(=O)NCc1ccccc1,6.55
3,Cc1cc(C)cc(NC(=S)N2CCN(c3ccccn3)CC2)c1,-1.07
4,CCOCCCNC(=O)CCNS(=O)(=O)c1ccc(C)cc1,3.47
5,CC(C)Oc1ccc(C(=O)NCC(=O)OCC(=O)N(C)Cc2cccs2)cc1,-15.9
6,COC(=O)c1ccc(COc2ccc(Cl)cc2)o1,2.11
7,CCOC(=O)C1(CCc2ccccc2)CCN(C(=O)C(C)n2cncn2)CC1 (stereo not shown),-14.3
8,O=C(/C=C/c1cccc([N+](=O)[O-])c1)N1CCN(c2ccccc2F)CC1,-38.9
9,O=[N+]([O-])c1ccc(S(=O)(=O)N2CCN(c3ccnc4cc(Cl)ccc34)CC2)cc1,-73.5
10,CCN(CC)CCCNC(=O)c1cn(CCOC)c(=O)c2c1c1ccccc1n2C,-0.445
11,O=S1(=O)N=C(N(CCO)/N=C/c2ccc(Br)cc2)c2ccccc21,15
12,O=c1cc(-c2ccccc2)oc2ccccc12,-4.17
13,CCN1CCN(Cc2ccc(NC(=O)c3cc(NC(=O)c4ccc5n[nH]nc5c4)cc(OC)c3)cc2C(F)(F)F)CC1,21.1
14,CCCC(C(=O)OCCN(CC)CC)(c1ccccc1)c1ccccc1.Cl,-53.9
15,Cc1ccc(C(=O)Nc2cc(C(F)(F)F)ccc2-n2cncn2)o1,-9.88
16,Cc1cc(C)c(N=C2SCC(=O)N2Cc2ccco2)c(C)c1,-14
17,CCc1ccc(-c2cc(C(=O)O)c3ccccc3n2)s1,16.9
18,O=c1c2ccccc2nc(/C=C/c2ccc([N+](=O)[O-])o2)n1CCCO,-51.7
19,O=c1cc(CSc2nc3cc(Cl)ccc3o2)nc2sccn12,10.4
20,CC(C)CC1Nc2ccc(C(=O)NCCCN3CCCCC3C)cc2NC1=O (stereo not shown),3.4
21,O=C1CCC(C(=O)N2CCCC(C(=O)c3ccc4ccccc4c3)C2)=NN1 (stereo not shown),-8.31
22,CCC1CCCN1Cn1cnc2c([nH]c3ccc(OC)cc32)c1=O (stereo not shown),-62.6
23,COc1cc(/C=C2/C(=N)N3C=CSC3=NC2=O)ccc1OCCCOc1cc(C)ccc1C,2.54
24,COc1ccccc1NS(=O)(=O)c1ccc(-c2cc(C)no2)s1,-69.5

row,Structure (SMILES),"hERG current change (%, negative = inhibition) at 10uM [%]"
1,O=C(CN1CCOCC1)Nc1ncc(Br)cc1Br,-20.3
2,COc1ccc(NC(=S)N(CCC(C)C)C2CCN(C(C)C)CC2)cc1Cl,-68.1
3,COc1ccccc1OCCNC(=O)c1cc(=O)[nH]c2ccccc12,-4.62
4,COc1ccc(/C=C/C=N/NC(=O)COc2ccc(OC)cc2)cc1,1.85
5,Cc1nc2sccn2c1-c1csc(NCc2ccccc2)n1,6.86
6,O=C1CC2(CCN(C(=O)c3ccc(F)cc3)CC2)Oc2ccccc21,-76
7,Cc1cccc(C(=O)N2CCN(c3ncnc4c3cnn4-c3ccccc3)CC2)c1,-19.4
8,C=CCn1c(O)c(C(C)=NCCc2c[nH]c3ccccc23)c(=O)[nH]c1=O,-31.9
9,Cc1ccc(S(=O)(=O)c2nc(NCCCn3ccnc3)sc2Cl)cc1,-78.6
10,CCOc1ccc(N=C2Sc3nc4ccc(C)cc4cc3CN2CCOC)cc1,41.4
11,Cc1sc2ncnc(NCC(c3ccccc3)N(C)C)c2c1C (stereo not shown),-40.1
12,O=C(Nc1cc(-c2nc3ncccc3o2)ccc1Cl)c1ccc2c(c1)OCO2,10.2
13,CN(Cc1ccccc1)Cc1nc2c(c(=O)n(C)c(=O)n2C)n1CCc1ccccc1,-48.3
14,CCOc1cccc(CN2CCN(Cc3ccc(C)o3)C(CCO)C2)c1O (stereo not shown),-13.1
15,Oc1ccc(-c2csc(-c3c[nH]c4ccccc34)n2)c(O)c1,5.01
16,O=C(O)CCC(=O)Nc1sc2c(c1C(=O)NC1CCCC1)CCCC2,5.76
17,O=c1c2[nH]c3cccc(Cl)c3c2ncn1CCN1CCCCC1,-21.9
18,CCCCCn1c(N2CCCC2)nc2c1c(=O)n(C)c(=O)n2C,-9.54
19,O=C(c1ccco1)N1CCN(Cc2cc(=O)c(OCc3ccccc3F)co2)CC1,-30.4
20,CCN(CC)S(=O)(=O)c1ccc(N2CCCC2)c(NC(=O)Cc2cc(OC)c(OC)c(OC)c2)c1,-8.43
21,C=CCn1c(SCC(=O)Nc2ccc(N3CCOCC3)cc2)nnc1-c1ccco1,2.29
22,O=C(N/C(=C/c1cccs1)C(=O)N1CCOCC1)c1ccco1,-1.03
23,CCN(Cc1ccccc1)Cc1cccc([N+](=O)[O-])c1,-23.5
24,CCc1nnc(NC(=O)c2ccc(S(=O)(=O)N(CC)Cc3ccccc3)cc2)o1,-12.9

row,Structure (SMILES),"hERG current change (%, negative = inhibition) at 10uM [%]"
1,COc1ccc(C2c3[nH]c4ccccc4c3C[C@H]3C(=O)N(c4ccccc4C(=O)N4CCC[C@H]4C(=O)O)C(=O)N23)cc1 (stereo partly shown),3.11
2,O=C(NCc1ccc2c(c1)OCO2)C1CCN(S(=O)(=O)c2ccc(Br)s2)CC1,-24
3,COCCSc1ccccc1C(=O)NCc1cccnc1,18.7
4,COc1cccc(NC(=O)COC(=O)CC(NC(N)=O)c2ccc(Cl)cc2)c1 (stereo not shown),-2.18
5,CCc1nnc(NS(=O)(=O)c2ccc(Nc3ccc([N+](=O)[O-])c4nonc34)cc2)s1,46.6
6,Cc1c(Cl)cccc1Nc1nc(N)nc(CN2CCCCCC2)n1,-74.6
7,CCN1C(=O)c2cccc3c(S(=O)(=O)N4CCCC4C(=O)O)ccc1c23 (stereo not shown),13
8,CCOc1ccc(-c2cc(C)[n+](CCc3ccc(OC)c(OC)c3)c(-c3ccc(OCC)cc3)c2)cc1.[O-][Cl+3]([O-])([O-])[O-],-83.1
9,O=c1c2c(nc3c(-c4ccccc4)c[nH]n13)CCC2,10.9
10,C/C(=N\O)c1ccc2c(c1)OCCO2,14.3
11,COc1ccccc1Nc1nc(N)nc(CSC(=S)N2CCCCC2C)n1 (stereo not shown),-5.64
12,CCOC(=O)c1ccc(NC(=O)COc2ccccc2CNCCc2ccccc2)cc1.Cl,-79.3
13,CCCCOC(=O)CN1C(=O)c2ccc(C(=O)OCCCC)cc2C1=O,4.54
14,COc1ccc(-c2c[n+](CC(=O)N3c4ccccc4Sc4ccccc43)c3n2CCC3)cc1.[Cl-],-38.2
15,COc1ccc(-n2nnnc2/C(=C/N(C)C)C(=O)c2ccccc2)cc1,-4.92
16,NC(N)=N/N=C/c1c(Cl)cccc1Cl,-10.3
17,CCCc1nc2sc3ccccc3c(=O)c2c(=O)n1CCOC,9.8
18,COc1ccc2[nH]c3c(c2c1)CCN=C3C,-18.2
19,CCC(C)CCN1C(Nc2ccccc2)=NC[C@@H]1C (stereo partly shown),-4.88
20,O=C(COC(=O)C1=NNC(=O)CC1)NCCc1ccccc1,17.4
21,Cc1ccc2nc(SCC(=O)Nc3ccc4c(c3)OCCO4)[nH]c2c1,4.73
22,Clc1ccc(C2=C3CCCCn4c(-c5ccccc5)c[n+](c43)C2)cc1.[Br-],-82.1
23,COc1ccc(S(=O)(=O)N2CCC(CN3C(=O)c4cccc5cccc(c45)C3=O)CC2)cc1,7.22
24,CCc1ccc2oc(C(=O)N3CCN(c4ccc(OC)cc4)CC3)cc(=O)c2c1,-36.7

row,Structure (SMILES),"hERG current change (%, negative = inhibition) at 10uM [%]"
1,COCCn1c(CN(C)Cc2ccccc2)nc2c1c(=O)n(C)c(=O)n2C,-6.15
2,Cc1cc2oc(=O)cc(CN3CCN(Cc4ccc5c(c4)OCO5)CC3)c2cc1C,-17.2
3,COc1ccccc1NC(C)=[N+](C)CCNS(=O)(=O)c1ccc(Cl)cc1.[I-],-58.7
4,O=C(NC(=S)NN1CCCCC1c1cccnc1)c1ccc(Cl)cc1Cl (stereo not shown),-6.98
5,Cn1ccnc1C(=O)C1CCCN(Cc2cn[nH]c2-c2ccc(-c3ccccc3)cc2)C1 (stereo not shown),-67.9
6,C=CCS(=O)(=O)N1CCCC(N(C)CCc2ccc(OC)c(OC)c2)C1 (stereo not shown),-16.1
7,NC(=S)NNc1c(F)c(F)c(F)c(F)c1F,28.9
8,CCCCOc1ccc(CN2CCC(O)CC2)cc1,3.42
9,CC(=O)Nc1ccc(Br)cc1C(=O)C(=O)O,-2.93
10,CN(C)CCCOc1ccc(C(C)(C)c2ccccc2)cc1.O=C(O)C(=O)O,-16.5
11,O=C(NCCS(=O)(=O)N1CCN(c2ccc(F)cc2)CC1)c1ccco1,-62.2
12,CCOC(=O)C(CC)Sc1ncnc2nc[nH]c12 (stereo not shown),-12.4
13,CCOCc1[nH]c(=S)[nH]c(=O)c1Cc1ccc(OCC)cc1,9.49
14,CCC(C)(C)n1nnnc1C(c1cccnc1)N1CCCC(C)C1 (stereo not shown),3.14
15,COc1ccc(NC(=O)N(CCCN(C)C)Cc2cc3cc(OC)ccc3[nH]c2=O)cc1,-38.5
16,COc1cccc(NC(=O)NCc2ccc(F)cc2)c1,-5.73
17,COc1ccc2cc(-c3ccccc3)ncc2c1,5.65
18,COC(=O)c1cc(S(=O)(=O)N(C)c2ccc(C)c(C)c2)c[nH]1,-20.2
19,CC(Sc1ncn[nH]1)C(=O)Nc1ccc(Cl)cn1 (stereo not shown),2.06
20,COc1ccc2cc(CN(CCCN3CCOCC3)Cc3nnnn3C3CCCC3)c(=O)[nH]c2c1,-59.7
21,O=C(CS(=O)(=O)Cc1ccccc1)Nc1ccccc1Cl,1.09
22,CCN(CC)C(=O)c1ccc2c(c1)C1C(Cl)C(Sc3ccccc3[N+](=O)[O-])CC1C(C(=O)O)N2 (stereo not shown),-59.3
